Experimental data from PubChem BioAssay (EPA / NIEHS).
Active and inactive are the calls of the source. How the source made its calls: active means hit-call score of the fitted dose curve at least 0.9, where 1 is the maximum; inactive means score below 0.9.

Columns and labels:
[1] = ATG_GLI_CIS: Attagene CIS-FACTORIAL HepG2 Assay for human Zinc Finger Protein GLI1 (AID 2282945); conditions: HepG2, Attagene cis-factorial reporter mRNA, GLI element; actives raise or lower the signal
Summary of the method: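 Transiently transfected HepG2 cells report endogenous transcription factor activity via cis-element-driven reporter units. After 24 h compound exposure, reporter mRNA was measured by RT-PCR with capillary electrophoresis; bidirectional fitting against DMSO baseline.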

[2] = ATG_GRE_CIS: Attagene CIS-FACTORIAL HepG2 Assay for human Glucocorticoid Response Elements (GRE) (AID 2282947); conditions: HepG2 GRE cis-reporter, Attagene multiplex mRNA; actives raise or lower the signal
Summary of the method: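 Endogenous transcription factor activity is read through cis-element reporter constructs transiently transfected into HepG2 cells. After 24 h treatment, labelled RT-PCR products are resolved by capillary electrophoresis; DMSO sets baseline for bidirectional curve fitting.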

[3] = ATG_ISRE_CIS: Attagene CIS-FACTORIAL HepG2 Assay for human Interferon Regulatory Factor 1 (IRF1) binding to an Interferon-Stimulated Response Element (ISRE) (AID 2282948); conditions: HepG2 ISRE cis-reporter (Attagene), mRNA transcription readout; actives raise or lower the signal
Summary of the method: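 Transfected HepG2 (multiple reporter transcription units, cis elements) dosed 24 h. RNA → oligo(dT) RT → PCR → 6-FAM primer extension → HpaI → CE. DMSO = negative control/baseline.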

[4] = ATG_M_32_CIS: Attagene CIS-FACTORIAL HepG2 Assay for M32 Transcription Factor (Internal Marker) (AID 2282949); conditions: HepG2 Attagene cis-factorial M32 reporter, mRNA; actives raise or lower the signal;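 further: background control marker of the multiplexed CIS panel rather than a real target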
Summary of the method: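 Internal background marker read-out: RT-PCR/capillary electrophoresis fluorescence of reporter transcripts from transiently transfected HepG2 cells after 24 h chemical exposure. Activity fitted bidirectionally relative to DMSO negative control.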

[5] = ATG_M_06_CIS: Attagene CIS-FACTORIAL HepG2 Assay for M06 Transcription Factor (Internal Marker) (AID 2282950); conditions: HepG2 Attagene CIS-FACTORIAL M06 internal marker reporter; actives raise or lower the signal
Summary of the method: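 HepG2 cells transiently transfected with cis-regulated multiple reporter transcription units were exposed to chemical for 24 h; reporter mRNA was quantified by RT-PCR, 6-FAM primer labelling, HpaI digestion and capillary electrophoresis, fitted bidirectionally against DMSO.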

[6] = biological target: Hypoxia-inducible factor 1-alpha (Homo sapiens) (UniProt Q16665); assay: ATG_HIF1a_CIS: Attagene CIS-FACTORIAL HepG2 Assay for human Hypoxia Inducible Factor 1 (HIF1A) (AID 2282951); conditions: HepG2 Attagene cis-factorial HIF1a reporter transcription; actives raise or lower the signal
Summary of the method: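 RT-PCR/capillary electrophoresis fluorescence readout of reporter transcripts from endogenous-TF-driven cis elements in transfected HepG2 cells, 24 h exposure; activity fitted in both directions against DMSO controls.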

[7] = biological target: Hepatocyte nuclear factor 6 (Homo sapiens) (UniProt Q9UBC0); assay: ATG_HNF6_CIS: Attagene CIS-FACTORIAL HepG2 Assay for human Hepatocyte Nuclear Factor 6 (HNF6) (AID 2282952); conditions: HepG2 Attagene cis-factorial HNF6 reporter transcription; actives raise or lower the signal
Summary of the method: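 HepG2 cells transiently transfected with cis-element-driven multiple reporter transcription units, dosed 24 h; reporter mRNA quantified by RT-PCR, FAM primer extension, HpaI digestion and capillary electrophoresis; bidirectional fit versus DMSO baseline.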

[8] = biological target: Heat shock factor protein 1 (Homo sapiens) (UniProt Q00613); assay: ATG_HSE_CIS: Attagene CIS-FACTORIAL HepG2 Assay for human Heat Shock Transcription Factor 1 (HSE) (AID 2282953); conditions: HepG2 HSE cis-reporter, Attagene RNA transcription; actives raise or lower the signal
Summary of the method: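 HepG2 cells transiently transfected with multiple reporter transcription units under cis-regulatory promoter control, measuring endogenous transcription factor activity. After 24 h chemical exposure, reporter mRNA quantified by RT-PCR, fluorescent labelling, HpaI digestion and capillary electrophoresis; bidirectional fit versus DMSO.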

[9] = ATG_MRE_CIS: Attagene CIS-FACTORIAL HepG2 Assay for human Metal Responsive Element (MRE) (AID 2282954); conditions: HepG2 MRE cis-reporter transcription, Attagene multiplex; actives raise or lower the signal
Summary of the method: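 Fluorescent reporter fragments separated by capillary electrophoresis give mRNA induction for the MRE unit after 24 h treatment of transfected HepG2 cells. Endogenous transcription-factor activity is read; DMSO serves as negative control and baseline.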

[10] = ATG_PBREM_CIS: Attagene CIS-FACTORIAL HepG2 Assay for human Phenobarbital-responsive Enhancer Module (PBREM) (AID 2282955); conditions: HepG2 PBREM cis-reporter, Attagene multiplexed transcription; actives raise or lower the signal
Summary of the method: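 Reporter mRNA read by RT-PCR, 6-FAM primer extension, HpaI digestion and capillary electrophoresis. Transfected HepG2 cells, 24 h compound exposure. Gain or loss of signal fitted bidirectionally relative to DMSO baseline.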

[11] = biological target: Paired box protein Pax-6 (Homo sapiens) (UniProt P26367); assay: ATG_Pax6_CIS: Attagene CIS-FACTORIAL HepG2 Assay for human Paired Box 6 (PAX6) (AID 2282956); conditions: HepG2 CIS-FACTORIAL PAX6 reporter transcription, RNA readout; actives raise or lower the signal
Summary of the method: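 Transient MRTU transfection of HepG2 → compound exposure 24 h → TriZol RNA, oligo(dT) RT → PCR, 6-FAM primer extension, HpaI cut → capillary electrophoresis; activity fitted both directions against DMSO.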

[12] = ATG_PXRE_CIS: Attagene CIS-FACTORIAL HepG2 Assay for human Pregnane X Receptor Element (PXRE) (AID 2282957); conditions: HepG2 Attagene CIS-FACTORIAL PXRE reporter, mRNA; actives raise or lower the signal
Summary of the method: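 HepG2 cells transiently transfected with cis-regulated multiple reporter transcription units; endogenous factor activity measured as reporter mRNA 24 h after dosing. RT-PCR, fluorescent primer extension, HpaI digestion, capillary electrophoresis; bidirectional fit versus DMSO baseline.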

[13] = ATG_PPRE_CIS: Attagene CIS-FACTORIAL HepG2 Assay for human Peroxisome Proliferator-activated Response Element (PPRE) (AID 2282958); conditions: HepG2 PPRE cis-element reporter, Attagene transcription factor profiling; actives raise or lower the signal
Summary of the method: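 Read-out: fluorescent reporter mRNA fragments resolved by capillary electrophoresis after RT-PCR. HepG2 cells carried transiently transfected PPRE-driven cis reporter constructs and were dosed for 24 h; gain or loss of signal fitted relative to DMSO.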

[14] = ATG_RORE_CIS: Attagene CIS-FACTORIAL HepG2 Assay for human RAR-related Orphan Receptor Element (RORE) (AID 2282959); conditions: HepG2 Attagene cis-factorial RORE reporter, mRNA; actives raise or lower the signal
Summary of the method: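 Readout: fluorescent reporter mRNA by RT-PCR plus capillary electrophoresis, 24 h after dosing transfected HepG2 cells. Endogenous transcription factor activity on a cis promoter element is measured. Gain or loss of signal fitted against DMSO.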

[15] = ATG_Sox_CIS: Attagene CIS-FACTORIAL HepG2 Assay for human SRY-box transcription factor (SOX) (AID 2282960); conditions: HepG2 Attagene cis-factorial SOX reporter, mRNA; actives raise or lower the signal
Summary of the method: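 Read-out: fluorescent RT-PCR products of SOX1-linked reporter transcripts resolved by capillary electrophoresis, fitted bidirectionally against DMSO. Transiently transfected HepG2 cells, 24 h after chemical exposure, endogenous transcription factor activity.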

[16] = biological target: Transcription factor Sp1 (Homo sapiens) (UniProt P08047); assay: ATG_Sp1_CIS: Attagene CIS-FACTORIAL HepG2 Assay for human Specificity Protein 1 (Sp1) (AID 2282961); conditions: HepG2 Sp1 cis-reporter transcription, actives raise or lower the signal
Summary of the method: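 Read-out: fluorescence of 6-FAM-labeled, HpaI-digested RT-PCR products separated by capillary electrophoresis. HepG2 cells carried transfected cis-element reporter units and were exposed to chemicals for 24 h; gain or loss of signal fitted relative to DMSO.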

[17] = ATG_SREBP_CIS: Attagene CIS-FACTORIAL HepG2 Assay for human Sterol Regulatory Element Binding (SREBP) (AID 2282962); conditions: HepG2 Attagene cis-factorial SREBP reporter, mRNA; actives raise or lower the signal
Summary of the method: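 Transfected HepG2 (cis-regulated reporter library, endogenous TFs) → compound 24 h → total RNA → oligo(dT) RT → reporter-specific PCR → FAM primer extension, HpaI cut → CE fluorescence. Fit bidirectional vs DMSO.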

[18] = biological target: Signal transducer and activator of transcription 3 (Homo sapiens) (UniProt P40763); assay: ATG_STAT3_CIS: Attagene CIS-FACTORIAL HepG2 Assay for human Signal Transducer and Activator of Transcription 3 (STAT3) (AID 2282963); conditions: HepG2, Attagene cis-factorial STAT3 reporter transcription; actives raise or lower the signal
Summary of the method: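 Values derive from bidirectional fits relative to DMSO of reporter mRNA levels, measured by RT-PCR with capillary electrophoresis, in HepG2 cells carrying transiently transfected cis-regulated reporter units and exposed 24 h.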

[19] = ATG_TA_CIS: Attagene CIS-FACTORIAL HepG2 Assay for human TA Basal Promoter (AID 2282964); conditions: HepG2 Attagene CIS-factorial TA basal promoter reporter; actives raise or lower the signal
Summary of the method: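 HepG2 cells transiently transfected with multiplexed cis-promoter reporter units, dosed 24 h. Reporter mRNA measured by RT-PCR, 6-FAM labelling, HpaI digestion and capillary electrophoresis; bidirectional fit versus DMSO baseline, serving as background control.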

[20] = biological target: Bile acid receptor (Homo sapiens) (UniProt Q96RI1); assay: ATG_IR1_CIS: Attagene CIS-FACTORIAL HepG2 Assay for human Nuclear Receptor Subfamily 1 Group H Member 4 (NR1H4), IR1 submotif (AID 2282946); conditions: IR1 reporter transcription, actives raise or lower the signal
Summary of the method: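 HepG2 cells transiently transfected with multiple cis-promoter-driven reporter units to measure endogenous transcription factor activity; 24 h exposure. Reporter mRNA read by RT-PCR, FAM labelling, HpaI digestion and capillary electrophoresis. Bidirectional fit versus DMSO.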

Measured: AC50

Signal transducer and activator of transcription 3 (Homo sapiens), sequence (P40763 whole entry, looked up): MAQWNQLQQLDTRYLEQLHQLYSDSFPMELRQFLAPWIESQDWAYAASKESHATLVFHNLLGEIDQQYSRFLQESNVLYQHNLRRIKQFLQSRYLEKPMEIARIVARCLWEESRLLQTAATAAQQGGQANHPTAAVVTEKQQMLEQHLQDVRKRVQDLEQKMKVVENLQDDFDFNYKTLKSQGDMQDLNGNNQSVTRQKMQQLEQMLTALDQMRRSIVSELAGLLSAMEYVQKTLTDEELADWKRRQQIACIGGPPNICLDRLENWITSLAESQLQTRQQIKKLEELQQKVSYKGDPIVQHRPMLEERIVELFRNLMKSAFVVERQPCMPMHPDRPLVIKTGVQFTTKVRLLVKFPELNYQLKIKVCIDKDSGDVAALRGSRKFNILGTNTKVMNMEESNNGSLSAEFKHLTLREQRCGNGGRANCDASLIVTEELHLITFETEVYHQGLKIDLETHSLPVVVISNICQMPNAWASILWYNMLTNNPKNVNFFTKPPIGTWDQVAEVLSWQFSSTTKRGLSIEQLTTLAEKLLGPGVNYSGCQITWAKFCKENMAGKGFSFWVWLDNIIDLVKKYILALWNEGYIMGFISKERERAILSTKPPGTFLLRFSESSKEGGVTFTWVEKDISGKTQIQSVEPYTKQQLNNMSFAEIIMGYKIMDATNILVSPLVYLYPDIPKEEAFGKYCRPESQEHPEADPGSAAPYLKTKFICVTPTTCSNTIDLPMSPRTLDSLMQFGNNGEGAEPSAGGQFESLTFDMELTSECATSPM
Heat shock factor protein 1 (Homo sapiens), sequence (Q00613 whole entry, looked up): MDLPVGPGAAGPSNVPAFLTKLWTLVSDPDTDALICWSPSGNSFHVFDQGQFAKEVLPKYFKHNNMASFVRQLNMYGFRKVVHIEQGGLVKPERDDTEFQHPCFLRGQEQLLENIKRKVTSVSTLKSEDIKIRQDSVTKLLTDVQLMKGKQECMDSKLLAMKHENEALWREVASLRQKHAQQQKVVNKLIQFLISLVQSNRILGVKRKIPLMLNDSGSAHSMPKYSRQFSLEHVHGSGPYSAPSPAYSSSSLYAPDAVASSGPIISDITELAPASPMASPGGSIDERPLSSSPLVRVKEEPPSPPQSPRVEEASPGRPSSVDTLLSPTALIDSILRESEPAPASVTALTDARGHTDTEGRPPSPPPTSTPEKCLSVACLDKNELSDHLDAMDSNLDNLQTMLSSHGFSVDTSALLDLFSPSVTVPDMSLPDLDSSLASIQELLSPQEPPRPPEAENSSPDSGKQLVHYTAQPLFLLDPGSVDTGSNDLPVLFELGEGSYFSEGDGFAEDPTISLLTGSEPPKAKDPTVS
Transcription factor Sp1 (Homo sapiens), sequence (P08047 whole entry, looked up): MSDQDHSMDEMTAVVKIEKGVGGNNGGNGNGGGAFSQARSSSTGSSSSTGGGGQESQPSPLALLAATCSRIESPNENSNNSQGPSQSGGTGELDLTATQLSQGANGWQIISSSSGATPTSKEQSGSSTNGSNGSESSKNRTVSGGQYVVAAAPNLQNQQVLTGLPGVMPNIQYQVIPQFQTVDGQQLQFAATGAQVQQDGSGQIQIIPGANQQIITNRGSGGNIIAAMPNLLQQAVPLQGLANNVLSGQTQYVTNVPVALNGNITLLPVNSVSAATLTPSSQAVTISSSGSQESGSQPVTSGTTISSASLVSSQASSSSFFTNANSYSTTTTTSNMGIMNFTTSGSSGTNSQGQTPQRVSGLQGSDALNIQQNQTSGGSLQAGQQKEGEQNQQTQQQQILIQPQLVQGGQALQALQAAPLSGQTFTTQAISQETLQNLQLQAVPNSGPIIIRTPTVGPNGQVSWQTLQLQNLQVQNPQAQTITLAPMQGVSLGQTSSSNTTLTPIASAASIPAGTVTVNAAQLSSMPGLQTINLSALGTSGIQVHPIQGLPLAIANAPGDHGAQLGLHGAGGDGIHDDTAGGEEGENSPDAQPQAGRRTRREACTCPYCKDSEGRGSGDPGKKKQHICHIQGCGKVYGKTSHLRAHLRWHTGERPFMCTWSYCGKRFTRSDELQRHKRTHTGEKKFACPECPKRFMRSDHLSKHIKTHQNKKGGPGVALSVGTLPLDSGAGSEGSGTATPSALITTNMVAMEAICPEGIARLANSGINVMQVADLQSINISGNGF
Paired box protein Pax-6 (Homo sapiens), sequence (P26367 whole entry, looked up): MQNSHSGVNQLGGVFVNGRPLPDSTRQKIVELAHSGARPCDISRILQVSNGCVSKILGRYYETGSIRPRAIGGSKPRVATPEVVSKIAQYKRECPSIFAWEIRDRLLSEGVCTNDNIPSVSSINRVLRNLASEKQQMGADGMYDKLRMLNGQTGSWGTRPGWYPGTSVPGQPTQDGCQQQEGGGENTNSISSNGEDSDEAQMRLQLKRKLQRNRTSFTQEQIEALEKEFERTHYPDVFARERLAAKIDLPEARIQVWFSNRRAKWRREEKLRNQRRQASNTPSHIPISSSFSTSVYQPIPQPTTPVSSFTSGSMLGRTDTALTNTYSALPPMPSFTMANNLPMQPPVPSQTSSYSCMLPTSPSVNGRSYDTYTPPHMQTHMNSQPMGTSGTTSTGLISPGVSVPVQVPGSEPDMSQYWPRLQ
Hepatocyte nuclear factor 6 (Homo sapiens), sequence (Q9UBC0 whole entry, looked up): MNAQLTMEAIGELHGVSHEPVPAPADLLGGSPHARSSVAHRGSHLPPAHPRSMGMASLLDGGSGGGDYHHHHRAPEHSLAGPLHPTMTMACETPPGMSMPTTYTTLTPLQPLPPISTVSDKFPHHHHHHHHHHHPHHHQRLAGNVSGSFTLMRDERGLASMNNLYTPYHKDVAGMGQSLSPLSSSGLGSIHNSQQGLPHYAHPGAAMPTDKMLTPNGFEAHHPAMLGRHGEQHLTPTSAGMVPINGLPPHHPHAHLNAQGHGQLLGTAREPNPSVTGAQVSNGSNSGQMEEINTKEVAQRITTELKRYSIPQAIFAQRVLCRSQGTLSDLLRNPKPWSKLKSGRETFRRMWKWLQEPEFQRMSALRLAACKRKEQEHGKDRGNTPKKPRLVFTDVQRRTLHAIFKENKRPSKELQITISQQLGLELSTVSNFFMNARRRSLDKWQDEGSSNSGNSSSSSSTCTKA
Hypoxia-inducible factor 1-alpha (Homo sapiens), sequence (Q16665 whole entry, looked up): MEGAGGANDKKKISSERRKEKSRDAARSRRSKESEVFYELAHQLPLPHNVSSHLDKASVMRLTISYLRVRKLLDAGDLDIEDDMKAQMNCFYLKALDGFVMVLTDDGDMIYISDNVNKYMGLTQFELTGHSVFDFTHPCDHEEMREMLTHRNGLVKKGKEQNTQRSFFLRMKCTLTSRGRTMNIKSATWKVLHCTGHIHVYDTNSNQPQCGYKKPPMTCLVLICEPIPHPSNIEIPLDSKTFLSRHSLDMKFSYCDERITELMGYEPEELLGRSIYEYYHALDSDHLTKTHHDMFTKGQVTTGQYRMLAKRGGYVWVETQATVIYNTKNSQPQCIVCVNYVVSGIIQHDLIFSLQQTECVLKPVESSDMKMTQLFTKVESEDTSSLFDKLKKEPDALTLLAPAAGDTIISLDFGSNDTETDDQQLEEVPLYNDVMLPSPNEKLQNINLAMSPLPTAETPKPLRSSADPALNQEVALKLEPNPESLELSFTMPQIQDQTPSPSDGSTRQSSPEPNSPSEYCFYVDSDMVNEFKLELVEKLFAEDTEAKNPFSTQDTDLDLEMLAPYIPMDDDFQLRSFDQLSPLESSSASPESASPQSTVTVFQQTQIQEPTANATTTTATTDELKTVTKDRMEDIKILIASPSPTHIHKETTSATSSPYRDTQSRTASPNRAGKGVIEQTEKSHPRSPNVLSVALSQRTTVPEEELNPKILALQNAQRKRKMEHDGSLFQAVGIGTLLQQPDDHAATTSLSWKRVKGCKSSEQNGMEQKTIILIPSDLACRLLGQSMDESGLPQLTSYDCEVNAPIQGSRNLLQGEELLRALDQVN
Bile acid receptor (Homo sapiens), sequence (Q96RI1 whole entry, looked up): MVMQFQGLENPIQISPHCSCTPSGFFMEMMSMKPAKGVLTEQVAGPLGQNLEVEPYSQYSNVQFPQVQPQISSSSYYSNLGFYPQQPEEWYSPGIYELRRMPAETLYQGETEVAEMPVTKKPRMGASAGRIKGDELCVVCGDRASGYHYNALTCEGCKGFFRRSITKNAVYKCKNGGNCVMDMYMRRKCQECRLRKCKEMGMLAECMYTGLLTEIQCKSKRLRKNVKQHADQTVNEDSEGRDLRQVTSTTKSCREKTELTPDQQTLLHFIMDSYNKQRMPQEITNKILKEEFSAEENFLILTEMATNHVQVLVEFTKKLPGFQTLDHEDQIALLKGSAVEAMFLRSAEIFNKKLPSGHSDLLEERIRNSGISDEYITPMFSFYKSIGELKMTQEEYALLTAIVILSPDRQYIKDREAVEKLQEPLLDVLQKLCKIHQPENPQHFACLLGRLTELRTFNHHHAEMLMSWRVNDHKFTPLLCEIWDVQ

CC(=O)C(C)=CC1C(C)=CCCC1(C)C (centres undefined)
inactive: [1] | [2] | [3] | [4] | [5] | [6] | [7] | [8] | [9] | [10] | [11] | [13] | [14] | [15] | [16] | [17] | [18] | [19]
active: [12] 22.9 µM

Nc1ccc2c(c1)C(=O)c1ccccc1C2=O
active: [12] 26.9 µM
inactive: [1] | [2] | [3] | [4] | [5] | [6] | [7] | [8] | [9] | [10] | [11] | [13] | [14] | [15] | [16] | [17] | [18] | [19]

CNCc1cc(F)ccc1Oc1ccc(Cl)c(Cl)c1
inactive: [1] | [2] | [3] | [4] | [5] | [6] | [8] | [11] | [13] | [14] | [15] | [16] | [17] | [18] | [19]
active: [12] 7.83 µM

CC(C)c1ccc(C(=O)N=C(N)N)cc1S(C)(=O)=O
active: [12] 31.7 µM
inactive: [1] | [2] | [3] | [4] | [6] | [7] | [8] | [9] | [10] | [11] | [14] | [15] | [16] | [17] | [18] | [19]

C[Si]1(C)O[Si](C)(C)O[Si](C)(C)O[Si](C)(C)O1
inactive: [1] | [20] | [3] | [4] | [6] | [7] | [8] | [10] | [11] | [13] | [14] | [15] | [16] | [17] | [18] | [19]
active: [12] 26.6 µM

Cc1ccc(N(C)C)cc1
inactive: [1] | [2] | [3] | [4] | [5] | [6] | [7] | [10] | [11] | [13] | [15] | [17] | [18] | [19]
active: [12] 27.4 µM

COc1ccc(C)cc1N
inactive: [1] | [2] | [3] | [4] | [5] | [6] | [7] | [8] | [9] | [10] | [11] | [12] | [13] | [14] | [15] | [17] | [18] | [19]

Oc1ccc2c(c1)OC[C@@H](N1CCC(O)(c3ccc(F)cc3)CC1)[C@H]2O
inactive: [1] | [2] | [3] | [4] | [5] | [6] | [8] | [13] | [15] | [16] | [17] | [18] | [19]
active: [9] 57.2 µM | [10] 43.2 µM | [11] 63.7 µM | [12] 13.7 µM | [14] 50 µM
